The values that follow come from the supplement of paper PMC10732440.

Structures are written as SMILES. ± gives the standard deviation of the averaged measurements.

This experiment relates to Caenorhabditis elegans N2 infected with Nematocida parisii ERTm1. Kind of experiment: progeny production relative to DMSO uninfected control; higher = more progeny despite microsporidia infection (inhibition of infection with low host toxicity). The conditions noted are these: infection time 6 days. A digest of the protocol: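 Progeny production is reported as a percentage of spore-free vehicle wells and averaged across replicates. It was measured after bleach-synchronised wild-type C. elegans L1 larvae (100 per well) spent 6 days shaking at 21°C in K-medium with E. coli OP50, 15,000 N. parisii spores/μL and compound at 100 μM or 40 μM in 1% DMSO. Counting used Rose Bengal staining, flatbed scanning and WorMachine, and each compound and dose was tested three times.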

In the case of `CCC(CC)[C@H](NC(C)=O)[C@@H]1[C@H](O)[C@@H](C(=O)O)C[C@H]1NC(=N)N`, the progeny production is, setting by setting: (40 µM) 6.29 ± 2.5%; (100 µM) 7.52 ± 7.1%.

With `NC(=O)c1[nH]c2ccc(S(N)(=O)=O)cc2c1-c1ccccc1`, the progeny production was 4.85 ± 2.6% (40 µM) and 6.59 ± 2.8% (100 µM).

For the compound `C[C@H]1CC[C@@]2(O)C(C)(C)[C@@H]3CC[C@@]2(C)[C@H]1C3`, the progeny production (40 µM) was 6.77 ± 4.3% and the progeny production (100 µM) worked out at 7.52 ± 7.7%.

As for `O=C(Nc1cccc(C2=NCCN2)c1)c1ccc(-c2ccc(C(=O)Nc3cccc(C4=NCCN4)c3)cc2)cc1`, the progeny production runs as follows: (40 µM) 7.71 ± 2.9%; (100 µM) 27.6 ± 16%.

On to `C[C@H](Cn1cnc2c(N)ncnc21)OCP(=O)(O)O`, for which the progeny production runs as follows: (40 µM) 6.28 ± 6.8%; (100 µM) 17.4 ± 6%.

In the case of `N=C(N)c1ccc(COc2ccc(Cl)cc2)cc1`, the progeny production is, setting by setting: (40 µM) 3.13 ± 0.66%; (100 µM) 7.24 ± 6.1%.

`CO/N=C(\C(=O)N[C@@H]1C(=O)N2C(C(=O)OCOC(=O)C(C)(C)C)=C(/C=C\c3scnc3C)CS[C@H]12)c1csc(N)n1`: the progeny production (40 µM) turned out to be 4.46 ± 2.2% and the progeny production (100 µM) is 13.1 ± 5.6%.

On to `CN(C/C=C/C#CC(C)(C)C)Cc1cccc2ccccc12`, for which the progeny production is, setting by setting: (40 µM) 5.74 ± 2.2%; (100 µM) 17.7 ± 11%.

For `CN(O)C(=O)c1cc2c(CN3CCC[C@H]3C(N)=O)cn(Cc3ccc(F)cc3)c2cn1`, the progeny production turned out to be 3.84 ± 1.6% (40 µM) and 11.1 ± 4.5% (100 µM).

The compound `Clc1ccc(Cn2c(CN3CCCC3)nc3ccccc32)cc1` had a progeny production (40 µM) of 3.41 ± 1.9% and a progeny production (100 µM) of 6.88 ± 1.8%.

As to `O=C(CCc1ccc2c(c1)OCO2)NCc1ccc(-c2ccccc2F)cc1`, the progeny production runs as follows: (40 µM) 5.04 ± 3.2%; (100 µM) 14 ± 6.8%.

Regarding `Cc1nc(-c2ccc(C3N(C)c4ccc(F)cc4C(=O)N3c3ccccc3)s2)cs1` (centres undefined), the progeny production is, setting by setting: (40 µM) 3.69 ± 1.5%; (100 µM) 6.47 ± 4.9%.

For `CCNC(=O)Nc1cc(-c2ccccc2)c(-c2cncc(C(=O)O)c2)cn1`, the progeny production is 3.89 ± 0.4% (40 µM) and 28.1 ± 28% (100 µM).

Consider `O=C1C=C(c2ccccc2)S(=O)(=O)c2ccccc21`, for which the progeny production runs as follows: (40 µM) 9.24 ± 1.8%; (100 µM) 38 ± 9.4%.

Turning to `CCc1cc(CCCOc2c(C)cc(-c3noc(C(F)(F)F)n3)cc2C)on1`, the progeny production is, setting by setting: (40 µM) 5.28 ± 4%; (100 µM) 12.5 ± 14%.

Consider `Cc1c[nH]c(=O)nc1NCc1ccccc1`, for which the progeny production is, setting by setting: (40 µM) 7.05 ± 4.5%; (100 µM) 8.45 ± 2.8%.

As to `CNCC(=O)OCc1cccnc1N(C)C(=O)OC(C)[n+]1cnn(C[C@](O)(c2cc(F)ccc2F)[C@@H](C)c2nc(-c3ccc(C#N)cc3)cs2)c1` (some centres undefined), the progeny production was determined as 7.13 ± 1.5% (40 µM) and 16.8 ± 10% (100 µM).

Take `CC(C)N(c1cc(-c2ccccc2)sc1C(=O)O)C(=O)[C@H]1CC[C@H](C)CC1`: the progeny production (40 µM) was 4.15 ± 1.8% and the progeny production (100 µM) is 12.2 ± 7.8%.

`Oc1c(C(Nc2nc3ccccc3s2)c2ccc(OC(F)F)cc2)ccc2cccnc12` (centres undefined): the progeny production runs as follows: (40 µM) 3.08 ± 0.27%; (100 µM) 9.48 ± 12%.

Compound `Cc1nc2ccc(Oc3ccccc3)cc2c2c1CCN2CCc1ccccc1` gave a progeny production (40 µM) of 4.79 ± 0.99% and a progeny production (100 µM) of 11.3 ± 9.1%.

Consider `CCO/N=C/c1ccc(OCCCCN2CCN(c3ccncc3)C2=O)cc1`, for which the progeny production (40 µM) amounted to 5.24 ± 4.2% and the progeny production (100 µM) was determined as 9.79 ± 7.8%.

In the case of `CC1CN(c2ncnc3c2c(-c2ccccc2)cn3-c2ccc(F)cc2)CC(C)O1` (centres undefined), the progeny production (40 µM) came to 4.39 ± 1.6% and the progeny production (100 µM) turned out to be 13.4 ± 13%.

As to `Clc1cc2nc(C3CCNCC3)n(Cc3ccc(CNCCc4c[nH]cn4)cc3)c2cc1Cl`, the progeny production by setting is: (40 µM) 7.61 ± 2.7%; (100 µM) 10.3 ± 7.1%.

In the case of `c1cc(CN2CCCNCCNCCCNCC2)ccc1CN1CCCNCCNCCCNCC1`, the progeny production reads like this: (40 µM) 2.33 ± 1%; (100 µM) 9.51 ± 8.6%.

`C[C@H](NC(=O)C(=O)Nc1ccccc1C(C)(C)C)C(=O)N[C@@H](CC(=O)O)C(=O)COc1c(F)c(F)cc(F)c1F` showed a progeny production (40 µM) of 5.12 ± 0.88% and a progeny production (100 µM) of 15 ± 11%.

`COc1cc(C(C(=O)NC2CCCCC2)N(C(=O)Cc2c[nH]c3ccccc23)c2ccc(C(C)C)cc2)cc(OC)c1OC` (centres undefined): the progeny production runs as follows: (40 µM) 5.01 ± 0.57%; (100 µM) 7.98 ± 2%.

On to `C[C@H](NC(CC(=O)c1ccccc1C(F)(F)F)C(=O)O)c1ccccc1` (some centres undefined), for which the progeny production reads like this: (40 µM) 8 ± 6.4%; (100 µM) 5.89 ± 3.9%.

In the case of `COCCn1cnc2c(O)nc(Nc3ccccc3)nc21`, the progeny production came out at 8.43 ± 4.5% (40 µM) and 17.6 ± 6.1% (100 µM).

On to `CCCCOC(=O)Nc1cc2nc(C3CCCCC3)[nH]c2cc1N(CC)CC`, for which the progeny production worked out at 6.28 ± 3% (40 µM) and 13.5 ± 8.2% (100 µM).

As for `Cc1c(F)cccc1NC(=O)Nc1ccc(Cl)c(S(=O)(=O)[C@H]2CCCNC2)c1O`, the progeny production was 8.9 ± 1.8% (40 µM) and 13 ± 5.7% (100 µM).

The compound `O=c1cc(NCCCN[C@@H]2CCOc3c(Br)cc(Br)cc32)[nH]c2ccsc12` gave a progeny production (40 µM) of 5.52 ± 2.9% and a progeny production (100 µM) of 8.91 ± 4%.

On to `OC1O[C@H](CSc2ccc(F)cc2)[C@@H](O)[C@H]1O` (some centres undefined), for which the progeny production (40 µM) was 5.22 ± 0.52% and the progeny production (100 µM) is 9.44 ± 6.8%.

The compound `Cn1cc(NC(=O)c2cc(NC(=O)c3ccc(/C=C/c4cnc5ccccc5c4)cc3)cn2C)cc1C(=O)NCCN1CCOCC1` yielded a progeny production (40 µM) of 7.6 ± 3.5% and a progeny production (100 µM) of 15.5 ± 5.6%.

In the case of `Cc1onc(-c2ccccc2Cl)c1C(=O)N[C@@H]1C(=O)N2[C@@H]1SC(C)(C)[C@@H]2C(=O)O`, the progeny production by setting is: (40 µM) 2.76 ± 1.9%; (100 µM) 19.1 ± 12%.

Consider `CC(Oc1ccc(Cl)cc1Cl)C(=O)NCc1ccc2c(c1)OCO2` (centres undefined), for which the progeny production runs as follows: (40 µM) 3.27 ± 0.72%; (100 µM) 14.5 ± 9.6%.

As to `CC[C@@]1(O)C(=O)OCc2c1cc1n(c2=O)Cc2cc3c(CN(C)C)c(O)ccc3nc2-1`, the progeny production was found to be 7.48 ± 1.6% (40 µM) and 10 ± 2.5% (100 µM).

In the case of `CCc1nc(N)nc(N)c1C#CC(C)c1cc(OC)cc(-c2ccncc2)c1` (centres undefined), the progeny production by setting is: (40 µM) 5.28 ± 2.2%; (100 µM) 9.94 ± 7.4%.
